An excerpt weighted towards active compounds, which were near 3% of everything screened.
GALK inh – blocks human galactokinase activity | Potency, µM (series often up to 57.5 µM), usual class: inhibitors | Purified GALK, Kinase-Glo residual ATP luminescence | 270,000 tested, 0.007% active | P51570
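Luminescence from leftover ATP (Ultra-Glo luciferase/luciferin) served as read-out after a 1 h room-temperature reaction of 5 nM GALK with 35 uM ATP and 100 uM galactose.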
TrxR1 inh – inhibitors of rat thioredoxin reductase 1. O89049. recombinant rTrxR1, NADPH fluorescence consumption, selenite substrate. Potency, µM (highest dose often 114 µM), actives largely listed as inhibitors. 390,000 tested, 1% active. AID 588453; note: nearly all actives have a fitted effect of over 65% in size
Target sequence (O89049 whole entry, looked up): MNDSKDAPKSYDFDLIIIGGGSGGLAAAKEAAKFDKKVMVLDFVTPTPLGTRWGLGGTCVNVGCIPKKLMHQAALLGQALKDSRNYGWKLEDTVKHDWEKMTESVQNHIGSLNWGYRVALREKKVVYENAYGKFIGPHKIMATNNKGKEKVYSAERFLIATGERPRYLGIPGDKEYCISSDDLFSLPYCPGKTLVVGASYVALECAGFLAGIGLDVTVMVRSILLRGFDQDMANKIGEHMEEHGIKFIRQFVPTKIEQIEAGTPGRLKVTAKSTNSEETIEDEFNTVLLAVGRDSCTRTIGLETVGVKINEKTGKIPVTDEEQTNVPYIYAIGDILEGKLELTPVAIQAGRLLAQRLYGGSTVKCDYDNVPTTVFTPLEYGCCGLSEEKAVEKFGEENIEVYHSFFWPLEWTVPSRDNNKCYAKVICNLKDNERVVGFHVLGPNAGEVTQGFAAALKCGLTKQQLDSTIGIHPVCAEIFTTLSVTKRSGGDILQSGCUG
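Rat TrxR1 (90 nM in the dispensed reagent) was pre-reduced with 400 uM NADPH for 5 min at room temperature, then incubated with compound for 15 min. After 400 uM selenite was added, NADPH fluorescence (Ex 340/Em 450 nm) was followed for 8 min.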
A549 tox-1 – kills or reduces viability of A549 cells in Nrf2 counter-screen | AID 504648 | A549 ARE-Fluc cells, CellTiter-Fluor viability, 18-24 h | Potency, µM (top dose mostly 46 µM), actives largely listed as inhibitors | 390,000 tested, 0.16% active
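A549 ARE_Fluc cells in 5% FBS OPTI-MEM were exposed to compounds in concentration-response for 18-24 h at 37 deg C. Viability was read by CellTiter-Fluor fluorescence (Ex 405/Em 525) after 30 min, before the luciferase read.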
Nrf2 block – Nrf2 pathway inhibition; 360,000 tested, 2.1% active; Potency, µM (doses to about 46 µM), most hits filed as inhibitors; A549 ARE-Fluc reporter, luciferase luminescence, 18-24 h; note: nearly all actives have a fitted effect of over 60% in size
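Nrf2 activity is the BugLite luminescence, read 15 min after reagent at room temperature, following CellTiter-Fluor cytotoxicity readout (30 min, 37C). Compound titrations were applied for 18-24 h to 5000 A549 ARE_Fluc cells/well in 5% FBS OPTI-MEM.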
TrxR1 substrate – rat thioredoxin reductase 1 substrate activity; purified TrxR1 substrate turnover, NADPH consumption readout; Potency, µM (highest dose often 114 µM); 390,000 tested, 0.01% active; AID 588456; note: nearly all actives have a fitted effect of over 50% in size
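Rat TrxR1, dispensed at 90 nM, was prereduced with 400 uM NADPH (final) for 5 min at ~22 deg C, then incubated with compound 15 min before 400 uM selenite. A first-read NADPH fluorescence drop versus no-compound background flagged substrates.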
Nrf2 activator – activators of Nrf2 (ARE) signaling. 410,000 tested, 0.31% active. Potency, µM (titrated, usually from 46.1 µM), actives largely listed as activators. AREc32 ARE-luciferase reporter (MCF7-derived line), luminescence, 24 h; note: nearly all actives have a fitted effect of over 65% in size
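AREc32_Fluc, 1000 cells/well, OPTI-MEM + 5% FBS, o/n 37 deg C 5% CO2; 23 nL cpd by pin tool, 24 hr; Steady-Glo 30 min RT, luminescence.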
FLuc counter 3 – counter-screen for Nrf2 inhibitors: firefly luciferase enzyme inhibition | purified firefly luciferase, luminescence inhibition | shares compounds with Nrf2 block | 1,400 tested, 4% active | AID 720522 | Potency, µM (series often up to 57.5 µM), usual class: inhibitors; note: nearly all actives have a fitted effect of over 65% in size
A549 tox-2 – counter-screen for Nrf2 inhibitors: cytotoxicity in A549 ARE cells; shares compounds with Nrf2 block; A549 ARE-Fluc cells, cytotoxicity counterscreen; Potency, µM (series often up to 46.1 µM), most hits filed as inhibitors; 1,400 tested, 2% active; AID 720523;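 note: cells exposed to compounds for 18 to 24 hours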
Nrf2 ARE inh – confirmation of Nrf2 inhibitors in A549 ARE reporter cells | shares compounds with Nrf2 block | A549 ARE-firefly luciferase reporter, luminescence | Potency, µM (highest dose often 46.1 µM), actives largely listed as inhibitors | 1,400 tested, 74% active | AID 720524; note: nearly all actives have a fitted effect of over 65% in size
Hits are given with their value; i = inactive; ? = inconclusive; nt = no result shown; [ ] = dose if it differs, or a comment. Calls come from the whole dose curve; as a rule, active = well fitted curve in the direction sought with a large enough effect; inconclusive = small, poorly fitted or top-dose-only effect, or another doubt; inactive = no such curve, though single readings can be large; an effect the other way counts as inactive or inconclusive.

SMILES | GALK inh | TrxR1 inh | A549 tox-1 | Nrf2 block | TrxR1 substrate | Nrf2 activator | FLuc counter 3 | A549 tox-2 | Nrf2 ARE inh
Cc1nc(CN(C)C(=O)c2cc(COc3ccc4ncccc4c3)on2)cs1 | i | i | i | 2.9µM | i | i | i | i | i
Cc1cccc(N2CCN(C(=O)CN3CCOc4ccccc43)CC2C)c1 (configuration not stated) | i | ? | i | i | i | i | nt | nt | nt
Cc1ccc(NC(=O)C2CCCN(S(=O)(=O)c3ccc4[nH]c(=O)ccc4c3)C2)cc1Cl (configuration not stated) | nt | i | i | i | i | i | nt | nt | nt
Cn1nnnc1Sc1ncnc2scc(-c3ccccc3F)c12 | nt | nt | i | ? | nt | nt | nt | nt | nt
O=C(CCCc1nc(-c2ccc(Cl)cc2)no1)NC1CCCCC1 | i | i | i | 3.7µM | i | i | i | i | nt
Cc1cc(C)c(OC2(c3ccccc3)OC(=O)c3ccccc32)c(C)c1 (configuration not stated) | i | i | i | 9.2µM | i | i | i | i | i
CC(=O)OCC(=O)C1(O)CCC2C3CCC4=CC(=O)C=CC4(C)C3C(O)CC21C (configuration not stated) | i | i | i | 0.029µM | i | i | i | i | 0.058µM
CCOc1ccc2nc(SCC(=O)Nc3ccc(F)cc3)nc(-c3ccccc3)c2c1 | nt | i | i | ? | i | i | nt | nt | nt
CC(=O)N(C(C)=O)c1ncc2c([nH]c3ccccc32)c1C#N | i | i | i | 8.2µM | i | i | i | i | nt
CN(CCOc1ccc(Cl)cc1)C(=O)c1cccc(S(=O)(=O)N2CCN(Cc3ccccc3)CC2)c1 | nt | i | i | 8.2µM | i | i | i | i | 9.2µM
COc1cc(OC)c(OC)cc1CNC(=O)c1cccc(S(=O)(=O)N2CCc3ccccc3C2)c1 | nt | i | i | 7.3µM | i | i | i | i | 5.8µM
CC(=O)OCC(=O)C1(O)CCC2C3CCC4=CC(=O)CCC4(C)C3(Cl)C(O)CC21C (configuration not stated) | nt | i | i | 1.16µM | i | i | i | i | 0.517µM
Cc1ccc(Cl)cc1NC(=O)CSc1nc2c(c(=O)[nH]1)CN(Cc1ccccc1)CC2 | nt | i | i | ? | i | i | nt | nt | nt
O=c1[nH]c(Nc2ccccc2Cl)cc2ccccc12 | nt | i | i | i | i | i | nt | nt | nt
Cn1ccc2c(OCC(=O)NCc3ccc(F)cc3)cccc2c1=O | nt | i | i | nt | i | i | nt | nt | nt
COc1ccc(/C=N/NS(=O)(=O)c2ccccc2)cc1OC(=O)c1ccc(C)cc1 | i | i | i | 9.2µM | i | i | i | i | 7.31µM
CC1CCN(C(=O)CSc2nc3c(cnn3-c3ccccc3)c(=O)[nH]2)CC1 | i | i | i | 5.8µM | i | i | i | i | i
Cc1ccc(NC(=O)c2cc(S(=O)(=O)N3CCc4ccccc43)cn2C)cc1 | nt | i | i | ? | i | i | nt | nt | nt
O=C(Nc1ccc(S(=O)(=O)NCCc2ccccc2)cc1)c1ccco1 | i | ? | i | i | i | i | nt | nt | nt
COc1cc(NS(=O)(=O)c2cc3[nH]c(=O)c(=O)[nH]c3cc2C)cc(OC)c1OC | nt | i | i | i | i | i | nt | nt | nt
CC(C)c1ccc(C(=O)Nc2cccc3cccnc23)cc1 | nt | i | i | ? | i | i | nt | nt | nt
CC1(C)OC(=O)C2(Cc3cc(C(F)(F)F)ccc3N3CCCCC32)C(=O)O1 (configuration not stated) | nt | i | i | i | i[0.0914 µM] | nt | nt | nt | nt
COc1ccc(OC)c(CCNC(=O)C(C)n2nc(C)c3c(C)n(-c4ccc(C)cc4)nc3c2=O)c1 (configuration not stated) | i | i | ? | 6.5µM | i | i | i | ? | 3.7µM
COc1ccc(CC(=O)Nc2cccc(S(=O)(=O)N3CCCC3)c2)cc1OC | nt | i | i | 4.6µM | i | i | i | i | 7.3µM
CC1=C(C)C(=O)C(N2CCOCC2)=CC1=O | i | i | i | i | i | i | nt | nt | nt
SMILES | GALK inh | TrxR1 inh | A549 tox-1 | Nrf2 block | TrxR1 substrate | Nrf2 activator | FLuc counter 3 | A549 tox-2 | Nrf2 ARE inh
CN1C(=O)Cc2cc([S+](=O)([O-])N3CCN([S+](=O)([O-])c4c(F)cccc4F)CC3)ccc21 | nt | nt | i | i | nt | nt | nt | nt | nt
Cc1cc(Nc2ccc(C(=O)O)c(O)c2)n2ncnc2n1 | nt | i | i | i | i | i | nt | nt | nt
COc1ccc(CCNc2cc(N3CCN(C(=O)c4ccccc4F)CC3)ccc2[N+](=O)[O-])cc1OC | i | i | ? | 2.1µM | i | i | i | i | 6.5µM
Cc1ccc(NC(=O)Cn2c(=O)n(Cc3ccc4c(c3)OCO4)c(=O)c3oc4ccccc4c32)cc1C | nt | i | i | i | i | i | nt | nt | nt
CC(C)Cn1c(N)c(C(=O)CSc2ccc3c(c2)OCCO3)c(=O)n(C)c1=O | i | i | i | 0.65µM | i | i | i | i | 1.8µM
CCc1ccc2nc(N3CCN(C(=O)c4ccccc4)CC3)sc2c1 | nt | i | i | nt | i | i | nt | nt | nt
CCN(CC)S(=O)(=O)c1ccc2c(c1)N(CC(=O)Nc1ccc(F)cc1F)C(=O)C1CCCN21 (configuration not stated) | nt | i | i | ? | i | i | nt | nt | nt
CCN(Cc1ccccc1)S(=O)(=O)c1ccc(C(=O)N2CCN(c3nc4ccccc4s3)CC2)cc1 | i | i | i | 1.8µM | i | i | i | i | 7.3µM
CC1CC2C(C(O)CC3(C)C2CCC3(O)C(=O)CO)C2(C)C=CC(=O)C=C12 (configuration not stated) | nt | i | i | 0.0461µM | i | i | i | i | 0.0411µM
O=C(Cn1cnc2ccccc21)Nc1cccc(S(=O)(=O)N2CCCC2)c1 | nt | i | i | 5.8µM | i | i | i | i | 9.2µM
CCCCCn1ccc(=N)cc1 | i | i | ? | 0.92µM | i | i | i | i | 1.64µM
Cc1csc2nc(-c3cccc(NC(=O)c4ccc(S(N)(=O)=O)cc4)c3)cn12 | nt | i | i | nt | i | i | nt | nt | nt
CCCC(=O)O[C@]1(C(=O)CO)CC[C@H]2[C@@H]3CCC4=CC(=O)CC[C@]4(C)[C@H]3[C@@H](O)C[C@@]21C | i | i | i | 0.0231µM | i | i | i | i | 0.0146µM
COc1cc(C(=O)Nc2sc3c(c2C(=O)O)CCC(C)C3)cc(OC)c1OC (configuration not stated) | i | i | i | 5.17µM | i | i | i | i | 7.31µM
COc1cccc(NC(=O)/C(C#N)=C\c2cn(Cc3ccc(Cl)cc3)c3ccccc23)c1 | nt | i | i | ? | i | i | nt | nt | nt
O=C(C[n+]1ccccc1)c1ccc(O)c(O)c1 | nt | i | nt | nt | i | nt | nt | nt | nt
CCn1c(N)nc2c1c(=O)n(C)c(=O)n2C | i | i | i | i | i | i | nt | nt | nt

High-throughput results as filed in PubChem BioAssay.
